Results: the supplement of paper PMC13380429

What was measured:
[1] = test system: Vero E6 infected with SARS-CoV-2; assay: morphology score (similarity to uninfected cells); higher = more like uninfected cells; conditions: 24 h
[2] = test system: Vero E6 infected with SARS-CoV-2; assay: SARS-CoV-2 infection rate relative to infected DMSO; higher = more infection, active = 60 or less; conditions: 24 h

Structure (SMILES)	morphology score [1]	SARS-CoV-2 infection rate [2]
O=C(O)Cc1cccc2c(=O)cc(-c3ccccc3)oc12 [mitoflaxone] (10 µM)	0.0177	106% (inactive)
COc1ccccc1OCC(O)COC(N)=O (stereo unspecified) [methocarbamol] (10 µM)	0.0924	100% (inactive)
CC(=O)OCC1=C(C(=O)O)N2C(=O)[C@@H](NC(=O)Cc3cccs3)[C@H]2SC1 [cephalothin] (10 µM)	-0.0126	102% (inactive)
Cc1ccc(/N=C/N(C)/C=N/c2ccc(C)cc2C)c(C)c1 [amitraz] (10 µM)	0.147	106% (inactive)
C[C@@H]1CC[C@@]2(OC1)O[C@H]1C[C@H]3[C@@H]4CC=C5C[C@@H](O[C@@H]6O[C@H](CO)[C@@H](O[C@@H]7O[C@@H](C)[C@H](O)[C@@H](O)[C@H]7O)[C@H](O)[C@H]6O[C@@H]6O[C@@H](C)[C@H](O)[C@@H](O)[C@H]6O)CC[C@]5(C)[C@H]4CC[C@]3(C)[C@H]1[C@@H]2C [dioscin] (10 µM)	0.0193	101% (inactive)
O=C1NC(=O)/C(=C/c2ccc3c(c2)OC(F)(F)O3)S1 (10 µM)	-0.0969	106% (inactive)
CCC(C)n1ncn(-c2ccc(N3CCN(c4ccc(OCC5COC(Cn6cncn6)(c6ccc(Cl)cc6Cl)O5)cc4)CC3)cc2)c1=O (stereo unspecified) [itraconazole] (10 µM)	0.0302	104% (inactive)
CC1=C(C(=O)O)N2C(=O)[C@@H](NC(=O)[C@H](N)C3=CCC=CC3)[C@H]2SC1 [cephradine] (10 µM)	0.0689	106% (inactive)
